The target of test [1] is Estrogen receptor beta (Homo sapiens) (UniProt Q92731). In words: OT_ER_ERbERb_1440: Odyssey Thera (OT) 24-hour HEK293T Protein-Complementation Assay for Estrogen Receptor-beta/-beta Homodimer (AID 2283380).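 Note: scored as signal increase over DMSO baseline for both agonists and antagonists.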 In a few lines:
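HEK293T cells stably expressing ER beta LBD (aa 310-547) homodimer fragment-complementation reporter, dosed 24 h. Cells formaldehyde-fixed, Draq5-stained; gain in nuclear (agonist) or nuclear plus cytoplasmic (antagonist) fluorescence versus DMSO read by laser scanning cytometry.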

The target of test [2] is Estrogen receptor (Homo sapiens) (UniProt P03372). As to the kind of experiment: OT_ERa_GFPERaERE_0480: Odyssey Thera (OT) 8-hour HeLa Transcription Induction Assay for Estrogen Receptor (AID 2283381; active = hit-call score of the fitted dose curve at least 0.9, where 1 is the maximum; inactive = score below 0.9). In a few lines: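 Fluorescent reporter signal, imaged by microscopy and scored with image-analysis algorithms, was taken 8 h after chemical dosing of HeLa cells; activity was fitted upward relative to DMSO.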
Chain of Estrogen receptor (Homo sapiens) (P03372 whole entry, looked up): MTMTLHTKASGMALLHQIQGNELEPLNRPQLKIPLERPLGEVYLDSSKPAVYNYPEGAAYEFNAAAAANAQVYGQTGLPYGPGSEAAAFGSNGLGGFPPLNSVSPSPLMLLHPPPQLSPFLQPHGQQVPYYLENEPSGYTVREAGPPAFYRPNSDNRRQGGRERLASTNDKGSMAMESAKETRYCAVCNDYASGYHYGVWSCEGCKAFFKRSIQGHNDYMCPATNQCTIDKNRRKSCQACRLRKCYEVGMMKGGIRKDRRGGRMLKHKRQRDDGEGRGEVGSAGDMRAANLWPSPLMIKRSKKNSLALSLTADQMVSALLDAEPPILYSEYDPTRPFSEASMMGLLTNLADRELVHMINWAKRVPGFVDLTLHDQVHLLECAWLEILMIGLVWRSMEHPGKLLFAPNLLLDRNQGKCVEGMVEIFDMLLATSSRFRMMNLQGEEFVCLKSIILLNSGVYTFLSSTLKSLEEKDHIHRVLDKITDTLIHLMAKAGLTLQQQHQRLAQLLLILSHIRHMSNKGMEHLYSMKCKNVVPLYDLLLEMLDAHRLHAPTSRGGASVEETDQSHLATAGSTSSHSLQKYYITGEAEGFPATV

The target is the same in test [3]. As to the kind of experiment: OT_ERa_GFPERaERE_0120: Odyssey Thera (OT) 2-hour HeLa Transcription Induction Assay for Estrogen Receptor (AID 2283382). In short, it runs like this: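 HeLa, 384-well, 2 h chemical exposure; GFP reporter induction (ERE), fluorescence microscopy; high content image analysis; positive fitting direction vs DMSO.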
Test [4] deals with Retinoic acid receptor RXR-alpha (Homo sapiens) (UniProt P19793). In words: OT_NURR1_NURR1RXRa_0480: Odyssey Thera (OT) 8-hour HEK293T Protein Complementation Assay for Nurr1/retinoid X receptor (RXR) (AID 2283385). In a few lines:
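8 h compound exposure, HEK293T; Nurr1/RXRα fragment complementation; fluorescence intensity; positive fitting direction vs DMSO baseline.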

Test [5] has the same target. As to the kind of experiment: OT_NURR1_NURR1RXRa_1440: Odyssey Thera (OT) 24-hour HEK293T Protein Complementation Assay for Nurr1/retinoid X receptor (RXR) (AID 2283386). In a few lines:
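Interaction of Nurr1 with RXRα brings fused reporter fragments together in human HEK293T cells, restoring a functional reporter. Fluorescence intensity is measured 24 h after chemical treatment, and values are analysed in the positive direction against DMSO.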

Test [6] addresses Peroxisome proliferator-activated receptor gamma (Homo sapiens) (UniProt P37231). As to the kind of experiment: OT_PPARg_PPARgSRC1_0480: Odyssey Thera (OT) 8-hour Protein-Complementation Assay for Peroxisome Proliferator-activated Receptor Gamma / SRC-1 Co-activator (AID 2283387).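 Note: nuclear to cytoplasmic split Venus YFP fluorescence ratio reporting PPARg SRC-1 interaction.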 In short, it runs like this: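 Split-YFP (IFP1/IFP2) PPARg/SRC-1 reporter, HEK293T, 37 °C, 5% CO2; 8 h compound; formaldehyde fix + Draq5; high-content imaging, N/C ratio, ≥350 cells/image, positive direction vs DMSO.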

Test [7] shares this target. In words: OT_PPARg_PPARgSRC1_1440: Odyssey Thera (OT) 24-hour Protein-Complementation Assay for Peroxisome Proliferator-activated Receptor Gamma/ SRC-1 Co-activator (AID 2283388).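 Note: nuclear to cytoplasmic ratio of reconstituted Venus YFP fluorescence in fixed imaged cells.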 In short, it runs like this:
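Readout is the 488 nm N/C fluorescence ratio from fixed, Draq5-stained HEK293T cells after 24 h compound exposure. Cells carried transiently transfected PPARg and SRC-1 fused to Venus fragments, transfected 48 h before treatment.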

Test [8] has as its target Bile acid receptor (Homo sapiens) (UniProt Q96RI1). As to the kind of experiment: OT_FXR_FXRSRC1_0480: Odyssey Thera (OT) 8-hour HEK293T Protein-Complementation Assay for Farnesoid X receptor/SRC-1 Co-activator (AID 2283383). In a few lines:
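Human kidney HEK293T cells carried FXR/SRC-1 fragment-complementation constructs. Compounds were added and incubated 8 h. Reporter reassembly upon receptor–co-activator interaction was then quantified by fluorescence, with curves fitted in the positive direction relative to DMSO.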

Test [9] shares this target. In words: OT_FXR_FXRSRC1_1440: Odyssey Thera (OT) 24-hour HEK293T Protein-Complementation Assay for Farnesoid X receptor/SRC-1 Co-activator (AID 2283384). In a few lines: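 Compounds are applied to human kidney HEK293T cells expressing bait and prey fused to reporter protein fragments; after 24 h, reconstituted reporter fluorescence is measured. Activity is fitted as signal gain over DMSO.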

Test [10] is described as follows: CEETOX_H295R_OHPREG: CeeTox H295R High-throughput Steroidogenesis Assay for OH-Pregnenolone (OHPREG) (AID 2283434; active = hit-call score of the fitted dose curve at least 0.9, where 1 is the maximum; inactive = score below 0.9). As to conditions: actives raise or lower the signal. In short, it runs like this: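 H295R cells pre-stimulated 48 h with 10 uM forskolin, then exposed 48 h to chemical in 0.1% DMSO. 17alpha-hydroxypregnenolone in medium quantified by MTBE extraction and HPLC-MS/MS; bidirectional fit versus DMSO, viability checked by MTT.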

Test [11] is described as follows: CEETOX_H295R_OHPROG: CeeTox H295R High-throughput Steroidogenesis Assay for OH-Progesterone (OHPROG) (AID 2283435; active = hit-call score of the fitted dose curve at least 0.9, where 1 is the maximum; inactive = score below 0.9). The note with it: actives raise or lower the signal. In short, it runs like this: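 H295R, 10 uM forskolin prestim 48 h; cmpd in 0.1% DMSO 48 h; medium MTBE-extracted, HPLC-MS/MS for OH-progesterone; 7-pt std curve; bidirectional fit vs DMSO; MTT viability, chemicals diluted until viability >/=70%.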

Test [12] can be described thus: CEETOX_H295R_ESTRADIOL: CeeTox H295R High-throughput Steroidogenesis Assay for Estradiol (AID 2283440; active = hit-call score of the fitted dose curve at least 0.9, where 1 is the maximum; inactive = score below 0.9;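 note: estradiol secreted into medium quantified by LC-MS/MS after dansyl derivatisation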). The note with it: actives raise or lower the signal. In a few lines:
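Estradiol in spent medium measured by LC-MS/MS after dansyl chloride derivatisation. Forskolin-primed (10 uM, 48 h) human adrenal H295R cells received test chemical 48 h at 0.1% DMSO; concentrations lowered until MTT viability >/=70%.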

A short description of test [13]: CEETOX_H295R_ESTRONE: CeeTox H295R High-throughput Steroidogenesis Assay for Estrone (AID 2283441; active = hit-call score of the fitted dose curve at least 0.9, where 1 is the maximum; inactive = score below 0.9;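 note: estrone secreted into medium measured by LC-MS/MS after dansyl derivatization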). As to conditions: actives raise or lower the signal. In short, it runs like this: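 H295R cells prestimulated 48 h with 10 uM forskolin, then exposed 48 h to chemicals in 0.1% DMSO final; estrone in medium extracted with MTBE, dansyl-derivatized, quantified by HPLC-MS/MS; bidirectional fitting versus DMSO, viability by MTT.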

From PubChem BioAssay (EPA / NIEHS) come the findings set out here.

The structures appear in SMILES notation. Results filed as inconclusive are left out. More than one record can exist for a structure, and the calls need not agree. Active and inactive are the calls of the source. Rule for the calls, unless noted: active = hit-call score of the fitted dose curve at least 0.9, where 1 is the maximum; inconclusive = response in the unintended direction; inactive = score below 0.9.

Chain of Estrogen receptor beta (Homo sapiens) (Q92731 whole entry, looked up, the tested form may be a part): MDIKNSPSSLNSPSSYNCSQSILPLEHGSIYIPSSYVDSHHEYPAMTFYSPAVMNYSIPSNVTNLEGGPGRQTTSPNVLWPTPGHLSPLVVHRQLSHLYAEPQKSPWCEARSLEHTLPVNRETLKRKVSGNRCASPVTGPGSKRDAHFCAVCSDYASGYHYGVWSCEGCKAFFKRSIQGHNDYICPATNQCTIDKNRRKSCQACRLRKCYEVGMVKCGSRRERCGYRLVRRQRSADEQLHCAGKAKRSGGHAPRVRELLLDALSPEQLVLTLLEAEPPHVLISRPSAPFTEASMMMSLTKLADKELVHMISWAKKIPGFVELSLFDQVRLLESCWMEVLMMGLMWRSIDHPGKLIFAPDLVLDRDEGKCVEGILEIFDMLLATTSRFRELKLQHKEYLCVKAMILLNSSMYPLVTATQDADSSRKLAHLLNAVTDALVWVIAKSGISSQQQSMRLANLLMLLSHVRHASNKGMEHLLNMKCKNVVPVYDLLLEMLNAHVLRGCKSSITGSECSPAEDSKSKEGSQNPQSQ
Chain of Peroxisome proliferator-activated receptor gamma (Homo sapiens) (P37231 whole entry, looked up): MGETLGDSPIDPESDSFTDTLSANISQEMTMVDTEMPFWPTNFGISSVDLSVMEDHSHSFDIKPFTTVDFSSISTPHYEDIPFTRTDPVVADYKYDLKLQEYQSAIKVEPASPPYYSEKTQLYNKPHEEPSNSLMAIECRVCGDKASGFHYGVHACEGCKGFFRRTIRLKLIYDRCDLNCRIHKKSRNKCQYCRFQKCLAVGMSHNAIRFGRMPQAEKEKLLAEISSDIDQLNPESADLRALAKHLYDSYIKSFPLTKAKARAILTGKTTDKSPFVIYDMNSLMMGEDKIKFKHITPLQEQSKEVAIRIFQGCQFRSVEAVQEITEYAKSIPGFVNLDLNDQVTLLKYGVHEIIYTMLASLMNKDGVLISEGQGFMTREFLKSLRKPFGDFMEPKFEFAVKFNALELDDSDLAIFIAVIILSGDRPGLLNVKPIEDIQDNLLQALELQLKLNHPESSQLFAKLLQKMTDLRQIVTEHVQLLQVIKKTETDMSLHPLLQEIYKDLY
Chain of Retinoic acid receptor RXR-alpha (Homo sapiens) (P19793 whole entry, looked up, the tested form may be a part): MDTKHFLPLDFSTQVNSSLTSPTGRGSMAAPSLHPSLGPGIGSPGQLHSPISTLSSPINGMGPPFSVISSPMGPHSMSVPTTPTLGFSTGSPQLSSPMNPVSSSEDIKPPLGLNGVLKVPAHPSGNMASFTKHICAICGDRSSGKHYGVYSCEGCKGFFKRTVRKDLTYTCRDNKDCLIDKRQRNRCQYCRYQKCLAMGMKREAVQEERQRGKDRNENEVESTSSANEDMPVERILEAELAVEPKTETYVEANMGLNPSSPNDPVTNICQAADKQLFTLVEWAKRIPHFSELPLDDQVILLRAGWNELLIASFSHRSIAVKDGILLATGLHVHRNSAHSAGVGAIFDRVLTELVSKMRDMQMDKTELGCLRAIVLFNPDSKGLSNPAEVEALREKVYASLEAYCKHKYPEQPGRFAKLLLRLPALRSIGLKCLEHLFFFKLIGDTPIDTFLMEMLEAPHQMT
Chain of Bile acid receptor (Homo sapiens) (Q96RI1 whole entry, looked up, the tested form may be a part): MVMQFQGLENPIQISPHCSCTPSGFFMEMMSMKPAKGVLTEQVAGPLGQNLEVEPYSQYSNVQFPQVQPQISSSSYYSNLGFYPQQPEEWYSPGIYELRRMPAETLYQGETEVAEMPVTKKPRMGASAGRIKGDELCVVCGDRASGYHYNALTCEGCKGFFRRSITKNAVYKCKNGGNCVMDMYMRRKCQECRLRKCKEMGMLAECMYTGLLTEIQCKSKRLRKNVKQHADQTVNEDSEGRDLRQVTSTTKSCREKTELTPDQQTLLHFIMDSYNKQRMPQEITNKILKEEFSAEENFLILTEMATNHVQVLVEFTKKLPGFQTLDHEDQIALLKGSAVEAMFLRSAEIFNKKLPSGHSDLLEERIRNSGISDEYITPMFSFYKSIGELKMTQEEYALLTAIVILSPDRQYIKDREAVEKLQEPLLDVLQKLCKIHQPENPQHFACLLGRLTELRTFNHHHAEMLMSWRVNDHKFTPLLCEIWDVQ

A word on the AC50: it is the concentration at which the activity in the assay is half-maximal. Consider `O=S1(=O)CCCO1`, for which, in test [1], the AC50 is 17.5 µM (active). Moreover, the result in test [2], in [3], in test [4], in [5], in test [6] and in test [7] was inactive.
For the compound `CCCCCOC(C)=O`, the compound was classed as inactive in test [2], in [3], in [4], in test [5] and in test [6].
As for `OCCNCCO`, the compound was called inactive in [2], in [3], in [4] and in test [5].
Consider `O=C(O)CO`, for which the result in test [1], in test [2], in [3], in [5] and in test [6] was inactive.
As for `OC(CCl)CCl`, the compound was called inactive in [1], in [2], in test [3], in test [4], in [5] and in test [6].
As for `OC(Cn1cncn1)(Cn1cncn1)c1ccc(F)cc1F`, the result in [1], in [2], in [3], in [4], in test [5] and in test [6] was inactive. The result in test [7] was inactive.
For `CCCCCCCC/C=C\CCCCCCCC(=O)OC[C@@H](O)[C@H]1OC[C@H](O)[C@H]1O`, the compound was called inactive in [1], in [2], in test [3], in test [4], in test [5] and in test [6]. Further, the outcome in test [7] was inactive.
Take `Cn1c(=O)c2[nH]cnc2n(C)c1=O`: the outcome in test [3], in [8], in [9], in test [4], in [5] and in test [6] was inactive.
For `Cc1ccc(S(=O)(=O)NC(=O)NN2CCCCCC2)cc1`, the outcome in test [1], in test [2], in test [3], in test [4], in [5] and in test [6] was inactive. The outcome in test [7] was inactive.
`c1ccc2ncccc2c1`: the compound was called inactive in test [2], in [3], in test [4], in test [5], in test [6] and in test [7].
`CNC(C)=O`: the outcome in test [1], in test [2], in test [3], in test [4], in [5] and in [6] was inactive.
With `CCCCCCCCCCCCCCO`, the compound was called inactive in test [1], in test [2], in test [3], in [4], in test [5] and in test [6]. For the same compound, the result in test [7], in [10], in test [11], in test [12] and in test [13] was inactive. In test [5], the AC50 is 74.3 µM (active).
